ELG1 genotoxic = genotoxicity induction in ELG1-luciferase HEK293T cells; HEK293T ELG1-luciferase reporter, luminescence, 16 h; Potency, µM (top dose mostly 46 µM), without a hit: at the highest dose activity change, positive = activation, hits mostly activators; 1.3% of 330,000 active; AID 504466; further: % of control where 0% means no effect; nearly all actives have a fitted effect of over 60% in size
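Step 1: seed 2,000 HEK293T ELG1-luciferase cells per well. Step 2: add compound or DMSO, incubate 16 hr at 37 °C. Step 3: ONE-Glo, 30 min at room temperature, read luminescence.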
KinaseGlo FLuc = counter-screen: inhibitors of Kinase-Glo firefly luciferase; Kinase-Glo luciferase, ATP luminescence, 8 min; Potency, µM (top dose mostly 38.3 µM), for inactives: top-dose activity change, negative = inhibition, usual class: inhibitors; 0.28% of 200,000 active; further: on the % scale 0 is the no-effect control and ±100 the full control effect; nearly all actives have a fitted effect of over 60% in size
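Luminescence was the read-out, taken after 8-minute incubation at ambient temperature. Luciferase turned over luciferin with 10 uM ATP in imidazole pH 7.2 buffer containing KCl, MgCl2, Tween 20 and BSA.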
SMN2 splice up = increases expression of the SMN2 splice variant | 2.8% of 210,000 active | AID 1458 | Potency, µM (titrated, usually from 46.1 µM), for inactives: at the top dose activity change, positive = activation, hits mostly activators | HEK293 SMN2-luciferase splicing reporter, luminescence, 30-36 h; further: % of control where 0% means no effect; nearly all actives have a fitted effect of over 55% in size
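HEK293 cells carry an SMN2 […]–luciferase reporter in which exon 7 inclusion puts luciferase in frame. Cells were plated 10-12 h before compound addition, then incubated 30-36 h at 37C. ONE-Glo luminescence was read; sodium butyrate at 4.5 mM final served as control.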
FLuc modulator = counter-screen for miR-21 project: firefly luciferase inhibitors or activators | P08659 | purified FLuc, Km substrates, luminescence inhibition | Potency, µM (top dose mostly 57.5 µM), for the others: at the top dose activity change, negative = inhibition, usual class: inhibitors | 6.9% of 360,000 active | AID 588342;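 further: plate controls were vehicle for no effect and reference inhibitor for full effect; nearly all actives have a fitted effect of over 55% in size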
Target sequence (P08659 whole entry, looked up): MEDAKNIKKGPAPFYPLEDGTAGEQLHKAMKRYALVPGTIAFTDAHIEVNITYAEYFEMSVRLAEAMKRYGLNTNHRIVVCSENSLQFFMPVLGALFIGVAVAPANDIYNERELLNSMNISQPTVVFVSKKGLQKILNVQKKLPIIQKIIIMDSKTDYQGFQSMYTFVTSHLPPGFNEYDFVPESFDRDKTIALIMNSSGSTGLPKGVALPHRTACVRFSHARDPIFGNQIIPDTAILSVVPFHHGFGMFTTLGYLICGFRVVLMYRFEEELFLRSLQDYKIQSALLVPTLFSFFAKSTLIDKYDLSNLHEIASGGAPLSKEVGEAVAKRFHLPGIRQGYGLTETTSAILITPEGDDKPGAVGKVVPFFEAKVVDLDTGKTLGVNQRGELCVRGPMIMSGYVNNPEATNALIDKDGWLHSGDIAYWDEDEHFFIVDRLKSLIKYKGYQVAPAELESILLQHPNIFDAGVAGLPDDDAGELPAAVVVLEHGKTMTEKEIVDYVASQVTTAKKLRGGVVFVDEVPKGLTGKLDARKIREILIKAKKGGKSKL
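Purified P. pyralis luciferase, 10 nM final, with Km-level 10 uM D-luciferin and 10 uM ATP in 50 mM Tris acetate pH 7.5, 10 mM Mg acetate, 0.01% Tween-20, 0.05% BSA; 6-point qHTS titration about 60 µM downward; luminescence read.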
NPC1 promoter act = activates the NPC1 promoter; Potency, µM (doses to about 9.22 µM), for the others: at the highest dose activation, actives largely listed as activators; Huh7 NPC1 promoter luciferase reporter, 24 h; 2.4% of 320,000 active; further: % of control where 0% means no effect; nearly all actives have a fitted effect of over 60% in size
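Luminescence read-out of NPC1 promoter-driven luciferase in stably transfected Huh7 cells; compounds delivered in DMSO and left 24 h at 37C, 5% CO2, qHTS titration format.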
Rab9 prom act = activates the Rab9 promoter. Huh7 Rab9 promoter-luciferase reporter, luminescence, 24 h. 2.8% of 320,000 active. Potency, µM (titrated, usually from 9.22 µM), for inactives: at the top dose activation, negative = inhibition, hits mostly activators; further: % of control where 0% means no effect; nearly all actives have a fitted effect of over 60% in size
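Measured in stably transfected Huh7 cells bearing a Rab9 promoter–luciferase construct: 24 h compound treatment at 37 °C, followed by luminescence detection.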
* = called active by the depositor; ? = inconclusive; . = no result shown; [ ] = another dose, or the depositor's remark. Compounds with a hit are over-represented: about 7.4% of the library has one in this group of screens. The call rests on the fitted dose curve; in most records, active means well fitted curve in the direction sought with a large enough effect; inconclusive means small, poorly fitted or top-dose-only effect, or another doubt; inactive means no such curve, though single readings can be large; an effect the other way counts as inactive or inconclusive. Potency means the concentration at half of the fitted maximal effect.

SMILES | ELG1 genotoxic | KinaseGlo FLuc | SMN2 splice up | FLuc modulator | NPC1 promoter act | Rab9 prom act
O=S(=O)(c1cccc(C(F)(F)F)c1)N1CCC(Oc2ccc(-n3cnnn3)cc2)CC1 | . | . | 1% | -2% | . | .
CS(=O)(=O)NCc1ccc(C(=O)NCCOc2ccccc2)cc1 | ? | 4% | 11µM* | 19µM* | 4µM* | 3.5µM*
COc1ccc(CNc2nc3c(-c4ccc(C)cc4)nnn3c3ccccc23)cc1 | . | . | 27% | 3% | . | .
CCOc1ccc(CCNC(=O)c2ccc3c(c2)c(C)c(C)n3Cc2ccccc2)cc1OCC | . | . | . | -11% | . | .
CN(C)c1ccc(C(CNC(=O)c2ccccc2Cl)N2CCCC2)cc1 (stereo not given) | . | . | . | 4% | . | .
CC(=O)c1ccccc1OC(=O)COc1ccc(Cl)cc1C | 2% | 1% | 0% | 17µM* | -4% | 2%
Cn1cc(Br)c(C(=O)NNC(=O)c2ccc(Cl)cc2)n1 | ? | -1% | ? | 19µM* | 22% | 29%
COc1ccc(-c2nc(-c3ccc(Br)o3)no2)cc1OC | 21µM* | -1% | 14µM* | ? | ? | 3.2µM*
O=C(O)c1ccc(S(=O)(=O)N2CCCC2)cc1 | -5% | . | . | 0% | 0% | 4%
Cc1cccc(-n2c(SCC(=O)Nc3ccc(C)c(C)c3)nc3n[nH]c(C)c3c2=N)c1 | . | . | . | -8% | . | .
COc1ccc(-c2nnc(SCc3ccccc3F)o2)cc1 | 1µM* | -1% | 11µM* | 1.5µM* | 1.3µM* | 1.4µM*
Cc1ccc(C(=O)Nc2ccccc2C(=O)NC(Cc2c[nH]c3ccccc23)C(=O)O)cc1 (stereo not given) | 9% | 0% | 23% | 11µM* | 11% | 21%
O=C(/C=C/c1ccc(OC2CSC2)cc1)c1ccccc1 | ? | ? | 13% | 0.54µM* | 3.5µM* | 1.8µM*
COc1cc(/C=N/NC(=O)c2cccc(NC(=O)c3ccccc3Cl)c2)ccc1O | -9% | 1% | -7% | 15µM* | 5% | -5%
CNc1nc(-c2ccc(N(C)C)cc2)nc2ccccc12 | . | -1% | 10% | . | . | .
COc1ccc(NC(=O)c2cccc([N+](=O)[O-])c2)cc1 | ? | ? | 43% | ? | ? | ?
Cc1ccc(-c2nnc(-c3cccs3)o2)cc1 | 5.2µM* | -7% | 13µM* | 6.7µM* | 3.5µM* | 1.6µM*
CC(=O)c1ccc(NC(=O)C2CC(=O)N(Cc3ccccc3)C2)cc1 (stereo not given) | 18µM* | -5% | ? | 9.5µM* | ? | ?
CCc1ccc(NC(=O)CSc2nc3c([nH]c4ccccc43)c(=O)n2C)cc1 | . | . | . | 0% | . | .
Cc1cc(=O)oc2cc(NC(=O)c3cc4ccccc4o3)ccc12 | ? | -7% | 7% | -17% | ? | 21%
CSc1cccc(Nc2nc3c(S(=O)(=O)c4ccccc4)nnn3c3ccc(Cl)cc23)c1 | . | . | 8% | -3% | . | .
COc1ccc(-c2csc(-c3cc4ccccc4oc3=N)n2)cc1 | 0% | 2% | 5% | 5.4µM* | 1% | 0%
COc1ccccc1-c1nc2c(c(SCC(=O)Nc3ccccc3F)n1)Cc1c(CO)cnc(C)c1O2 | . | . | . | 4% | . | .
CCCCC/C=C\C/C=C\C/C=C\C/C=C\CCCCCC(=O)NCC(=O)O | . | 0% | 3% | . | . | .
CCCCOc1cccc(C(=O)N(Cc2cccs2)c2ccc(OC)cc2)c1 | . | . | . | -13% | . | .
SMILES | ELG1 genotoxic | KinaseGlo FLuc | SMN2 splice up | FLuc modulator | NPC1 promoter act | Rab9 prom act
O=C(Nc1ccc2oc(-c3ccccc3F)nc2c1)c1ccc2c(c1)OCCO2 | -16% | -10% | -39% | 6.7µM* | 14% | 21%
Cc1cc(C(=O)Cn2nc(C(=O)O)c3ccccc3c2=O)c(C)n1CC(F)(F)F | 16% | 0% | 5% | 3µM* | 18% | ?
O=[N+]([O-])c1ccc(O)c(C=Nc2ccc3nc(-c4ccccc4)[nH]c3c2)c1 | ? | -12% | 10%[1.84 µM] | 5.4µM* | ? | 3.2µM*
CCOc1ccc(N2CC(=O)N(c3ccc(OCC)cc3)CC2=O)cc1 | 1% | -2% | -11% | -8% | -3% | 0%
Cc1cc(Nc2ccccc2)n(C(=O)c2ccc(Cl)cc2)n1 | 11% | 1% | 20% | 11µM* | 17% | 8%
CCCCOc1ccc(C(=O)Nc2ccc3c(c2)CCCN3C(=O)c2cccs2)cc1 | . | . | . | -10% | . | .
CCn1c(CCCOc2ccc(Cl)cc2Cl)nnc1SCC(=O)Nc1cc(F)ccc1C | -2% | 0% | -8% | 17µM* | -5% | 11%
Cc1nc(-c2ccccc2)sc1C(N)=O | 18% | 0% | 22% | -15% | 12% | 9%
Cc1ccc(NC(=O)Cn2c(SCc3ccc(F)cc3)nc3cccnc32)cc1F | . | . | . | -18% | . | .
O=C(Nc1c2c(nn1-c1ccc(Cl)cc1)CS(=O)(=O)C2)c1ccccc1F | . | . | . | -2% | . | .
CCc1nc(Nc2ccc(O)cc2)c2oc3ccccc3c2n1 | -8% | . | . | 19µM* | 14% | 9%
CCc1c(C)nc(SCC(N)=O)c(C#N)c1C | 0% | -2% | 2% | 4% | 0% | 7%
CN(C(=O)c1cccc(NC(=O)c2ccccc2)c1)C1CCCCC1 | -5% | . | . | 4% | -1% | 0%
CC(=O)Oc1ccc(C(=O)Nc2cccc(C(=O)NC(C)(C)C)c2)cc1 | 1% | 10% | -23% | 19µM* | 2% | -8%
O=C(Nc1nc(-c2ccccn2)cs1)c1ccc2c(c1)OCCO2 | ? | . | . | 1.1µM* | 2.8µM* | 1.8µM*
CCOc1ccc(CNC(=O)CCCn2ccc3cc(S(=O)(=O)N4CCCC4)ccc32)cc1 | -12% | . | . | 17µM* | -1% | -9%
COc1cc(/C=N/NC(N)=O)ccc1OC(=O)c1cccs1 | 3% | 2% | 6% | -8% | 0% | -7%
CN=Cc1nc(-c2ccccc2)oc1O | ? | -9% | 11µM* | 17µM* | 3.5µM* | 2.5µM*
CCCc1ccc(OCc2ccc(C(=O)O)o2)c(OC)c1 | ? | 5% | 2.5µM* | 4.8µM* | 0.45µM* | 0.32µM*
Nc1cc(N)cc(C(=O)OCC(=O)Nc2cc(S(=O)(=O)N3CCCCC3)ccc2Cl)c1 | -6% | 1% | -4% | 17µM* | -3% | -2%
CCn1ccc(C(=O)N2CCOCC2)n1 | -2% | 0% | 4% | 1% | -3% | 1%
Cc1cc(Nc2ccccc2)nn1C(=O)c1ccc(Cl)cc1 | ? | 2% | -14% | 9.5µM* | -4% | 13%
Cc1cccc(OCCOCCn2c(-c3ccc(Cl)cc3)nc3ccccc3c2=O)c1C | . | . | 9% | 3% | . | .
CC[C@@H]1Cn2c(c3nc(-c4ccccc4)nc-3n(C)c2=O)N1 | . | -2% | -11% | . | . | .
COC(=O)c1ccc(C(=O)NC(=S)Nc2nc3c(s2)CC(C)CC3)cc1 (stereo not given) | 12% | -4% | 16µM* | -9% | 20% | 3%
COc1cc(OC)c(C(=O)O/N=C(\N)c2ccccn2)cc1OC | 4% | . | . | -4% | 10% | 14%

Source: PubChem BioAssay
